According to PubChem BioAssay (NCI):
About 83,000 compounds went through this panel and 20% of them were active in at least one assay; those are over-represented in the sample as a whole.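 Treatment: one concentration, 48 hours, 96-well format. Scoring: percent growth, with anything below 10 considered active.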 The source made the active and inactive calls.

What was measured:
Assay in all cases: NCI-60 one-dose screen, 48 h (100 = growth as untreated, 0 = no growth, -100 = all killed)
Details in all cases: 10 µM unless noted
[1] = tested on: EKVX NSCLC
[2] = tested on: SN12C renal
[3] = tested on: UO-31 renal
[4] = tested on: ACHN renal
[5] = tested on: CAKI-1 renal
[6] = tested on: A498 renal
[7] = tested on: CCRF-CEM leukemia
[8] = tested on: MOLT-4 leukemia
[9] = tested on: SR leukemia
[10] = tested on: RPMI-8226 leukemia
[11] = tested on: OVCAR-8 ovarian
[12] = tested on: OVCAR-5 ovarian
[13] = tested on: OVCAR-4 ovarian
[14] = tested on: SK-OV-3 ovarian
[15] = tested on: IGROV1 ovarian
[16] = tested on: OVCAR-3 ovarian
[17] = tested on: NCI/ADR-RES ovarian
[18] = tested on: TK-10 renal
[19] = tested on: HS 578T breast

Measured: growth

O=C(CSc1nnc(-c2cc(-c3ccccc3)nc3ccccc23)o1)c1ccc(Br)cc1
inactive: [1] 107% | [2] 98% | [3] 83.1% | [4] 107% | [5] 91.2% | [6] 102% | [7] 105% | [8] 104% | [9] 83.7% | [10] 109% | [11] 100% | [12] 104% | [13] 106% | [14] 112% | [15] 102% | [16] 108% | [17] 107%

Cc1cc(C)c2c(N)c3cccc(C)c3nc2n1
active: [1] 3.6% | [2] 6.82% | [3] -84.5% | [18] -1.3% | [4] 5.96% | [6] -57.2% | [7] 1.26% | [8] -10.5% | [10] -35% | [12] -22.9% | [13] 2.47% | [14] 2.68% | [15] -38.1% | [16] -35.7% | [17] -28.9%
inactive: [19] 73.2%

c1ccc(-c2n(Cc3ccc4ccccc4c3)cc[n+]2Cc2ccc3ccccc3c2)cc1
active: [1] 3.5% | [2] -34.7% | [3] -16.6% | [18] -69.8% | [6] -20.5% | [7] 6.85% | [8] -24.9% | [9] -42.2% | [10] -37% | [11] -72.4% | [12] -35.9% | [13] -28.1% | [14] -6.1% | [15] -67.8% | [16] -89.8%
inactive: [4] 13.3% | [17] 82.2%

COc1ccc2c(=O)c(OC)c(-c3cc(OC)c(OC)c(OC)c3)oc2c1
inactive: [1] 109% | [2] 77% | [18] 124% | [4] 92.2% | [6] 96.1% | [7] 93.4% | [8] 99.6% | [12] 101% | [13] 96.6% | [14] 114% | [16] 98.6% | [19] 91.9% | [17] 83.9%
active: [3] -82.5%

COc1ccc(C(=O)/C=C/c2cccc(Nc3ccnc4cc(Cl)ccc34)c2)cc1
active: [3] 6.64% | [18] -11% | [9] 0.362% | [13] -46%
inactive: [1] 50.9% | [2] 25.7% | [4] 29.6% | [6] 39.7% | [7] 37.2% | [8] 42.3% | [10] 35.3% | [11] 10.2% | [12] 39.3% | [14] 64% | [15] 30.2% | [16] 23.9% | [17] 21.3%

CCCCc1n(Cc2ccc3ccccc3c2)cc[n+]1Cc1ccc2ccccc2c1
active: [2] -22.3% | [18] -10.4% | [6] 0.276% | [7] 6.82% | [8] -17.5% | [9] -44.1% | [10] -39.9% | [11] -35.8% | [12] 8.66% | [13] 9.46% | [14] -3.39% | [15] -57.9%
inactive: [1] 14.4% | [3] 18.9% | [4] 30% | [17] 87.9%

CC(=O)N1N=C(c2ccc(Nc3nc(NCCO)nc(NCCO)n3)cc2)CC1c1ccc(Cl)cc1 (stereo not given)
inactive: [1] 91.9% | [2] 98.8% | [3] 96.9% | [18] 83.3% | [4] 96.4% | [6] 102% | [7] 114% | [8] 116% | [9] 142% | [10] 112% | [11] 104% | [12] 103% | [13] 104% | [14] 101% | [15] 99.4% | [16] 96.4% | [17] 99.8%

O=C1c2cc3c(cc2-c2c1c1ccc(Cl)cc1c(=O)n2CCCNCCO)OCO3
active: [1] -65.3% | [2] -66.6% | [3] -81.7% | [4] -87.5% | [5] -80% | [6] -94.4% | [7] -24.9% | [8] -34.5% | [9] -43.8% | [10] -30.5% | [11] -64.7% | [12] -78.8% | [13] -64.8% | [14] -8.64% | [15] -66.7% | [16] -81.1% | [19] -49.6% | [17] -51.1%

OCCCc1n(Cc2ccc3ccccc3c2)c2ccccc2[n+]1Cc1ccc2ccccc2c1
active: [2] 8.7% | [9] -30.9% | [15] -42.2% | [16] 0.774%
inactive: [1] 47.6% | [3] 76.4% | [18] 37.5% | [4] 81.6% | [6] 46% | [7] 30.8% | [8] 19.7% | [11] 15.2% | [12] 31% | [13] 22.3% | [14] 62.2% | [17] 90.5%

O=C(CNC(=O)c1cccc2ccccc12)Nc1ccccc1Oc1cccc(O)c1
active: [14] 7.7% [5 µM] | [16] -10.8% [5 µM]
inactive: [1] 47.2% [5 µM] | [2] 49% [5 µM] | [3] 44.5% [5 µM] | [18] 42% [5 µM] | [4] 51% [5 µM] | [6] 11.5% [5 µM] | [7] 15.1% [5 µM] | [8] 11.9% [5 µM] | [9] 18.7% [5 µM] | [10] 25.9% [5 µM] | [12] 39.9% [5 µM] | [13] 59.1% [5 µM] | [15] 42.9% [5 µM] | [17] 13% [5 µM]

Cc1sc2nc(NCCc3cccs3)[nH]c(=O)c2c1C
inactive: [1] 85.5% | [2] 87.7% | [3] 90% | [18] 96.8% | [4] 96.1% | [6] 70.7% | [7] 81.9% | [9] 72.1% | [10] 86.7% | [11] 87.4% | [12] 97.8% | [13] 95.6% | [14] 79% | [15] 101% | [16] 106% | [17] 85.2%

CCCc1n(Cc2ccc3ccccc3c2)cc[n+]1Cc1ccc2ccccc2c1
inactive: [1] 21.1% | [3] 34.8% | [4] 42.3% | [7] 11.8% | [17] 89.2%
active: [2] -3.87% | [18] -8.58% | [6] -3.35% | [8] -5.48% | [9] -38.1% | [10] -22.2% | [11] -10.6% | [12] 9.11% | [13] 9.35% | [14] 6.89% | [15] -54.2% | [16] -55.6%

CC(=O)N1N=C(c2ccc(Cl)cc2)CC1c1c(C)nn(-c2ccccc2)c1N(C)Cc1ccccc1 (stereo not given)
inactive: [1] 76.4% | [2] 63.2% | [3] 50.2% | [18] 88.5% | [4] 90.9% | [6] 71.6% | [7] 73% | [8] 44.4% | [9] 72.4% | [11] 80.9% | [12] 97.9% | [13] 80% | [14] 70.6% | [15] 63.7% | [16] 81.9% | [17] 64.1%

COc1cc(C2=NN(C=O)C(c3cccc(Nc4ccnc5cc(Cl)ccc45)c3)C2)cc(OC)c1OC (stereo not given)
inactive: [1] 79.3% | [2] 77.2% | [3] 68.7% | [18] 87.9% | [4] 86.2% | [6] 62.5% | [7] 53.9% | [8] 27.9% | [10] 53.7% | [11] 70% | [12] 94.2% | [13] 69.3% | [14] 80.5% | [15] 102% | [16] 85.2% | [17] 65.5%
active: [9] 9.32%

CCCCCCCCCCNCCSS(=O)(=O)O
inactive: [1] 101% | [2] 31.5% | [3] 70.6% | [4] 92.6% | [5] 98.8% | [6] 101% | [7] 50.3% | [9] 52.1% | [10] 98.2% | [11] 65.9% | [12] 103% | [13] 102% | [14] 84.8% | [15] 91.2% | [16] 72.3% | [19] 52.1% | [17] 83.7%
active: [8] 9.96%

Nc1nc2c(c(=O)[nH]1)C1(C(=O)Nc3ccccc31)c1c(nc(N)[nH]c1=O)N2
inactive: [1] 104% | [2] 103% | [3] 86.7% | [4] 105% | [5] 102% | [6] 108% | [7] 105% | [8] 90% | [9] 111% | [10] 96.2% | [12] 112% | [13] 102% | [14] 108% | [15] 101% | [16] 103% | [19] 110% | [17] 102%

CN(C)CCCNc1nn2c(=O)c3ccccc3nc2c2ccccc12
inactive: [1] 53.5% | [2] 58.3% | [18] 75.3% | [4] 29.9% | [5] 20.8% | [6] 92% | [7] 30.3% | [10] 48.8% | [12] 80.9% | [13] 77.4% | [14] 54.6% | [16] 57.7% | [19] 61.6% | [17] 72.7%
active: [15] -12.2%

CCN(CC)c1ccc(C(=C2C=CC(=[N+](CC)Cc3cccc(S(=O)(=O)O)c3)C=C2)c2ccc(N(CC)Cc3cccc(S(=O)(=O)O)c3)cc2)cc1
active: [10] -43.1%
inactive: [1] 33.2% | [2] 22.8% | [18] 69.5% | [4] 77.3% | [6] 36% | [7] 12.4% | [8] 48% | [12] 68.2% | [13] 67.1% | [14] 85.3% | [15] 16.1% | [16] 14.2% | [19] 71.9% | [17] 92.6%
